Assay outcomes (PubChem)
The entries come from a sample that favours hits as a whole.
TTR transcr act: increases transthyretin transcription | activation, % at 16.7 µM | AID 1117267 | actives 1.3% (n = 92,000) | SH-SY5Y TTR promoter Gaussia luciferase, luminescence; 100% = recombinant luciferase protein wells;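 active means activation above the mean of all tested compounds plus 3 SD, cut at about 9.5% in these data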;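 further: cells exposed to compounds for one day before reading; 0% = median of all test compound wells on the plate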
TTR inh HuH7: HuH7 TTR transcription inhibition, counter-screen. shares compounds with TTR transcr act. HuH7 TTR promoter-Gaussia luciferase reporter, luminescence. inhibition, % at 16.7 µM. actives 4% (n = 1,100). AID 1117279;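 active means average inhibition above the solvent-only control wells' mean plus 3 SD, cut at about 15% in these data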;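 further: 0% = cells with DMSO only and 100% = cells with inhibitor control FD; inhibitors lower well luminescence so higher value means more inhibition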
TTR act confirm: human TTR transcription activation, confirmation; SHSY5Y TTR promoter Gaussia luciferase, luminescence; 100% = purified Lucia enzyme wells, no cells; 1,100 tested, under 10 active; activation, % at 16.7 µM; shares compounds with TTR transcr act;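 active means mean activation above a set limit taken from the earlier primary screen, cut at about 11% in these data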;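 further: 0% = DMSO-treated cells and 100% = recombinant Lucia luciferase without cells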
Active calls of the source: *.

SMILES | TTR transcr act | others
CCC[C@H]1[C@@H](NC(=O)c2cccc(C(F)(F)F)c2)CC[C@@]23CCCN2C(=O)CCC[C@@H]13 | 3
Cc1ccccc1CN1CCCCC(NC(=O)Nc2cccc([N+](=O)[O-])c2)C1=O (stereo not given) | -4
Cc1cc(C(=O)NNC(=O)Nc2ccc(Cl)cc2)no1 | 0
O=C(O)Cc1csc2ccccc12 | 12* | TTR inh HuH7=-10;TTR act confirm=1
C#CCOCCOCCOCCNc1nc(N2CCOCC2)nc(N2CCN(C(=O)[C@H](CCC(=O)O)n3cc(C(N)CO)nn3)CC2)n1 (stereo not given in full) | 2
Cc1ccc(CN2CC=CCS2(=O)=O)cc1 | -1
O=C(N/N=C/c1cccnc1)c1ccc2c(c1)OCCO2 | 18* | TTR inh HuH7=2;TTR act confirm=0
CC(C)(C)OC(=O)NCc1cc2c(cc1/C=C/S(=O)(=O)NC1CCCC1)OCO2 | 2
COc1cccc(N(C)C(=O)[C@@H](C)[C@@H](O)c2ccc(Cl)cc2)c1 | 2
COc1cc(-c2cc(C(=O)NN3CCN(C)CC3)c3ccccc3n2)cc(OC)c1OC | 36* | TTR inh HuH7=-11;TTR act confirm=3
CCCCC(=O)NCCNc1nc2c(c(=O)n(C)c(=O)n2C)n1Cc1ccc(F)cc1 | 14*
O=C(Nc1c(-c2ccc(F)cc2)nc2ncccn12)C1CC1 | -1
COC(=O)[C@]12CCCCC=C1N(Cc1ccc(OC)cc1)C(=O)[C@@H]2CC(=O)N1CCCCC1 | 0
COc1ccc2c(c1)/C(=N/OC(=O)c1cccs1)CCC2 | 0
O=C(NC1CCCC1)c1ccc(CS(=O)Cc2ccccc2Cl)o1 (stereo not given) | 2
CC1CCc2c(sc3ncnc(N4CCOCC4)c23)C1 (stereo not given) | -1
CCOc1ccccc1N1CCN(C(=S)NC(=O)C23CC4CC(CC(C4)C2)C3)CC1 | 9.7* | TTR inh HuH7=-22;TTR act confirm=0
Cc1cccc(/C(N)=N/OC(=O)COc2ccc(Cl)c(C)c2)c1 | 11* | TTR inh HuH7=-10;TTR act confirm=-1
COC(=O)[C@]12C[C@H](CC(=O)N3CCSCC3)C(=O)N(Cc3ccc4c(c3)OCO4)C1=C[C@H](C(C)C)O[C@@H]2C1CC1 | 1
O=C1COc2ccccc2C(c2nnnn2Cc2ccccc2)N1Cc1cccs1 (stereo not given) | 1
Cc1ccc(C#N)c(SCc2cccc(Br)c2)n1 | 13* | TTR inh HuH7=-11;TTR act confirm=8
CCn1c(SCC(=O)Nc2nc(-c3ccccc3)cs2)nnc1-c1ccccc1O | -6
O=C(CSc1nnc(NC(=O)c2ccco2)s1)Nc1ccc(F)cc1 | 2
OC(c1ccccc1)(c1ccccc1)c1cnc2ccccn12 | -1
[N-]=[N+]=N[C@@H](CCN1CC[C@H](O)CCC1=O)c1ccccc1 | 4
SMILES | TTR transcr act | others
Cc1ccc(NC(=O)N2CCCC2C(=O)NCc2ccc3c(c2)OCO3)cc1 (stereo not given) | 0
COC(=O)c1cc(-c2ccc(C)cc2)c(=O)n2c1CCC2 | 0
CC(C)(C)c1ccc(C(=O)Nc2ccc(C(=O)N3CCOCC3)cc2)cc1 | 0
CCS(=O)(=O)N1CCN=C1SCc1ccccc1 | -2
CCc1ccc(CCNC(=O)OC2CC3CC2[C@H]2CCCCN2C3)cc1 (stereo not given in full) | 3
c1ccc(CNc2nc3ccccc3[nH]2)cc1 | 9.9* | TTR inh HuH7=-4;TTR act confirm=1
COc1ccc(/C=C2/CN(Cc3ccc(OC)cc3OC)C3=NC(c4ccc5ccccc5c4)CC(=O)N32)cc1 (stereo not given) | -1
O=C(Nc1cccc(C(F)(F)F)c1)O[C@@H]1CC[C@@]23CCCN2C(=O)CCC[C@H]3C1 | 6
Cc1ccc(SCc2cc(-c3ccc(Cl)cc3)on2)cc1 | 1
COc1ccc(NC(=O)c2cc(-c3ccc(OC)c(OC)c3)on2)cc1OC | 0
O=C1CCC[C@H]2Cc3nc4cc5c(cc4cc3C[C@]23CCCN13)OCO5 | 3
CC1C(=O)N(Cc2cn(CCC3OCCO3)nn2)CCS(=O)(=O)N1Cc1ccc(-c2ccc(Cl)c(Cl)c2)cc1 (stereo not given) | -3
C=CCN(Cc1ccc(OC)cc1OC)C(C#CCCCC)c1ccccc1 (stereo not given) | -1
Cc1cccc(OCC(=O)OCC(=O)c2c(N)n(C)c(=O)n(C)c2=O)c1C | 0
CCN(CC)CCNS(=O)(=O)c1ccc2[nH]cc(C(=O)O)c(=O)c2c1 | 0
COC(=O)[C@]12C[C@H](CC(=O)N3CCC(c4ccccc4)CC3)C(=O)N(Cc3ccc(Cl)cc3Cl)C1=C[C@H](C(C)C)O[C@@H]2C1CC1 | 1
